Pf growth 48h – P. falciparum growth inhibition at 48 hours (one generation). 5.9% of 310,000 active. Potency, µM (highest dose often 28.7 µM), inactives show at the highest dose activity change, negative = inhibition, usual class: inhibitors. P. falciparum luciferase growth in erythrocytes, 48 h
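Firefly luciferase activity from engineered P. falciparum reports growth; inhibitors lower the luminescent signal. Cultures contained 2% hematocrit erythrocytes at 0.1% final parasitemia.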
Pf growth 96h – P. falciparum growth inhibition at 96 hour, primary screen for plastid delayed-death inhibitors. P. falciparum luciferase reporter growth, 96 h. 6.9% of 320,000 active. Potency, µM (titrated, usually from 28.7 µM), for the others: at the top dose activity change, negative = inhibition, usual class: inhibitors. AID 504834
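Two parasite generations (96 h, 37 C, 5% CO2) of compound exposure in infected erythrocytes (0.05% parasitemia, 2% hematocrit). Luciferase-reporter P. falciparum; decreased luminescence indicates inhibited growth, aimed at apicoplast-acting delayed death.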
HCV inh – inhibitors of hepatitis C virus infection; Huh7.5.1 HCVcc-Cre infection, luciferase reporter, 44 h; Potency, µM (highest dose often 41.8 µM), for inactives: at the top dose activity change, negative = inhibition, hits mostly inhibitors; 3.4% of 340,000 active
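Cells (1,000/well) were plated 4 h before compound, then infected with HCVcc-Cre virus (~0.5 moi). After 44 h further culture, infection was read as luciferase luminescence following a 15 min substrate incubation at room temperature.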
AMA1 RON2 block – disrupts binding of P. falciparum AMA1 to RON2. AlphaScreen AMA1-biotinylated RON2 peptide binding. Potency, µM (highest dose often 58.2 µM), for the others: at the top dose activity change, negative = inhibition, usual class: inhibitors. 0.2% of 360,000 active. AID 720542;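 further: 0% = vehicle wells and -100% = peptide control; nearly all actives have a fitted effect of over 45% in size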
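AMA1 (3D7) with his tag at 25 nM final met compounds first, then biotinylated RON2 peptide at 25 nM; detection used donor plus acceptor beads, 10 µg/mL apiece, read by AlphaScreen after 30 min at room temperature.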
Numbers without * were called inactive; ? = inconclusive; / = no result shown; ! = not confirmed by another sample; [ ] = another dose, or the depositor's remark. In the library only some 11% were active in any assay of this set; here they are far more common. The call rests on the fitted dose curve; in most records, active means well fitted curve in the direction sought with a large enough effect; inconclusive means small, poorly fitted or top-dose-only effect, or another doubt; inactive means no such curve, though single readings can be large; an effect the other way counts as inactive or inconclusive. Unless noted, on the % scale 0 is the no-effect control and ±100 the full control effect; potency means the concentration at half of the fitted maximal effect.

SMILES | Pf growth 48h | Pf growth 96h | HCV inh | AMA1 RON2 block
c1ccc(-c2cn(-c3ccccc3)c3[n+]2CCS3)cc1 | ? | ? | ? | -1%
COC(=O)[C@H](Cc1ccccc1)NC(=O)c1cc(COc2c(F)cccc2F)on1 | 41% | 12µM* | 10% | 0%
Cc1cc2cc(CN(Cc3cccs3)C(=S)NCc3ccco3)c(=O)[nH]c2cc1C | -28% | ? | 11µM* | -10%
Nc1ccccc1-n1nc2ccc3ccccc3c2n1 | / | / | / | 197%
O=C(COC(=O)Cc1c(Cl)cccc1Cl)Nc1ccc(OC(F)(F)F)cc1 | 4% | 4% | ? | 0%
CCCCn1nc(NC(=O)CC)c2cc3cc(OC)ccc3nc21 | ? | ? | ? | 31%
CC(NC(=O)c1cccs1)C(c1cccs1)N1CCOCC1 (centres undefined) | -20% | 2.6µM* | 9% | -6%
CCOC(=O)CN1C(=O)C(Sc2n[nH]c(-c3ccccc3)n2)CCc2ccccc21 (centres undefined) | / | 5.9µM* | ? | 1%
CCOC(=O)N1CCC(NC(=O)c2cc3sccc3n2CC)CC1 | 15% | 5.2µM* | 21% | 6%
Cc1nc2ccc(F)cc2cc1C(=O)NCC1CCCO1 (centres undefined) | ? | 6.6µM* | 17% | -2%
COc1ccc(NS(=O)(=O)c2cccs2)cc1S(=O)(=O)N1CCOCC1 | -9% | 39% | 11% | -7%
CN1CC[C@H](CN2c3ccccc3Sc3ccccc32)C1 | 3.8µM* | 4.8µM* | / | /
c1ccc(-n2nnnc2SCCCSc2nc3ccccc3s2)cc1 | / | 4.1µM* | ? | 40%
COc1ccccc1C1CCCN1Cc1nc(-c2cc3c(cc2Cl)OCO3)oc1C (centres undefined) | 9.3µM* | -13% | -20% | -11%
CCc1cc(C(=O)N2CCCC(CCC(=O)NCc3cccc(OC)c3)C2)no1 (centres undefined) | 7% | 43% | -9% | -5%
COc1cc(NC(=O)CN2C(=O)c3ccccc3S2(=O)=O)c(OC)cc1Cl | 40% | 0% | 12% | -11%
Cc1cnc(C(=O)OCC(=O)c2ccc[nH]2)cn1 | ? | 25% | 4% | -5%
Cc1c(O)nc(SCC(=O)Nc2cccc(C(F)(F)F)c2)n(-c2ccccc2)c1=O | -8% | ? | -2% | 9%
COc1ccccc1N(Cc1ccccc1)S(=O)(=O)c1cccc(C(=O)Nc2ccc(C)cn2)c1 | 4.1µM* | 1.9µM* | ? | 3%
CCOC(=O)c1c(C)nc2sc3c(=O)n(-c4ccc(OC)cc4)cnc3c2c1-c1ccc(OC)cc1 | ? | 12µM* | 2% | -21%
CCN1C(=O)[C@H]2[C@@H](c3ccc(-c4ccc(Cl)c(Cl)c4)c(OC)c3)N3CCCC[C@@]3(C(=O)OC)[C@H]2C1=O | / | / | ? | -6%
CCN(CC)S(=O)(=O)c1cccc(NC(=O)c2ccc(SC)cc2OC)c1 | ? | ? | 11µM* | -18%
CSCCCNC(=O)c1ccccc1OC1CCN(S(C)(=O)=O)CC1 | 34% | 1% | 6% | 31%
O=C(Nc1ccc(N2CCCC(O)C2)cc1)c1snc2c(=O)[nH]cnc12 (centres undefined) | / | 42% | 12% | -2%
CC(=O)N1CCN(c2ccc([N+](=O)[O-])c(-n3nc(C)cc3C)c2)CC1 | -20% | 18% | -7% | -6%
SMILES | Pf growth 48h | Pf growth 96h | HCV inh | AMA1 RON2 block
O=C(NCc1ccco1)c1ccc(Cn2c(=O)c3ccccc3n(Cc3ccc(Cl)cc3)c2=O)cc1 | 12µM* | -30% | 11µM* | 1%
CCOc1ccc2c(c1)C(C)=CC(C)(C)N2S(=O)(=O)c1ccc(NC(C)=O)cc1 | 6.6µM* | 45% | ? | -2%
COc1ccc(N2CCN(CCCNC(=O)Nc3ccccc3)CC2)cc1 | / | -1% | ? | -13%
O=[N+]([O-])c1ccc(-c2ccc(S(=O)(=O)N3CCOCC3)cc2)cc1 | 1% | 22% | 8% | -1%
COc1ccc2cc3c(N)nn(C(=O)c4ccccc4Cl)c3nc2c1 | 8.3µM* | ? | ? | 4%
Cc1ccccc1-c1nc(C#N)c(N2CCCCC2)o1 | / | 28% | -7% | -28%
CCCc1nc(SCC(=O)c2ccc(OC)cc2)c2ccccc2n1 | ? | 37% | 13µM* | 51%
Cc1cccc(C(=O)Nc2sc3c(c2C(=O)O)CCC3)c1 | 41% | 62% | -14% | -3%
C[C@H](CO)N1C[C@H](C)[C@@H](CN(C)S(C)(=O)=O)Oc2ccc(NC(=O)CCC(F)(F)F)cc2C1=O | / | / | 21% | 5%
Cc1ccc(-c2nsc(SCC(=O)NCC3CCCO3)n2)cc1 (centres undefined) | 18% | 63% | 10µM* | -15%
COC(=O)C(Cc1ccccc1)NC(=O)CC(C)CC(=O)Nc1ccc(C)cc1 (centres undefined) | -13% | ? | -4% | -7%
COc1ccc(-n2c(O)c(/C=N/Nc3nc(C)cc(C)n3)c3ccccc3c2=O)cc1OC | ? | ? | 2.8µM* | 124%
O=C(NCC1CCCO1)/C(=C\c1ccc(Cl)cc1)NC(=O)c1ccccc1 (centres undefined) | 27% | 0.83µM* | 6% | -1%
CCn1cc([N+](=O)[O-])c(C(=O)Nc2ccc(Br)cn2)n1 | 35% | 34% | -23% | 4%
CCOc1ccc(S(=O)(=O)N2CCCCC2)cc1NC(=O)CN1C(=O)NC(C)(c2ccc(C)cc2)C1=O (centres undefined) | 13µM* | 7.4µM* | 10µM* | 60%
CCc1ccc(NC(=O)C(=O)NCCOc2ccccc2Cl)cc1 | 4% | ? | -23% | 11%
COc1ccc(CNC(=O)CCS(=O)(=O)c2ccc(Br)cc2)cc1 | 41% | 4.7µM* | -4% | 7%
CC(=O)Nc1ccc(CN2CCN(C3CCCC3)C(CCO)C2)cc1 (centres undefined) | 59% | 8.3µM* | 15% | 0%
Cc1ccnc(NC(=O)c2ccc(S(=O)(=O)N3CCC(C)CC3)cc2)c1 | 14% | 19% | -8% | -20%
Cc1cc(OI)c(C(C)C)cc1-c1cc(C(C)C)c(OI)cc1C | ? | 6.7µM* | / | /
COC(=O)c1c(NC(=O)CCS(=O)(=O)c2ccccc2)sc2c1CCN(C)C2 | 13µM* | ? | -16% | 6%
COc1cccc(CN2CC(C(=O)N(C)CC3CCOCC3)CCC2=O)c1 (centres undefined) | 10% | 18% | 15% | -8%
CCCCn1c(N)c(N(CC)C(=O)c2ccc(C#N)cc2)c(=O)[nH]c1=O | 15% | -1% | 6% | 32%
CCn1c(=O)c([N+](=O)[O-])c(N2CCN(Cc3ccc4c(c3)OCO4)CC2)c2ccccc21 | ? | ? | 11µM* | ?
COc1ccc(CCN(Cc2cc3cccc(C)c3[nH]c2=O)C(=O)NC2CCCCC2)cc1OC | / | 2.9µM* | 6% | -6%
Cc1cnc(NC(=O)c2cc3c(C)nn(-c4ccccc4)c3s2)s1 | 6.6µM* | ? | ? | 24%
O=C(C1CCC1)N1CCN(c2ccc(Cl)cc2)CC1 | 4% | 7.4µM* | -19% | 8%
C=CCn1c(=O)c2c(nc3n2CCCN3CCc2ccc(OC)c(OC)c2)n(C)c1=O | -14% | -9% | ? | -4%
Cn1c(CC(=O)Nc2ccccc2F)nnc1SCC(=O)N1CCOCC1 | 33% | -9% | 12% | 12%
CC(NCC(=O)Nc1ccccc1C(=O)NC1CC1)c1ccc(F)cc1F (centres undefined) | ? | -30% | -9% | 7%[11.6 µM]

From PubChem
